GRK2 aptamer HTS – compounds blocking aptamer binding on GRK2 – biochemical, human GRK2, bead flow cytometry, HTS, primary screen; inhibition of aptamer binding, % at 10 µM; Beta-adrenergic receptor kinase 1 (Homo sapiens), P25098; 330,000 compounds, 0.59% hits; FAM-aptamer displacement from GRK2;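 active means inhibition of aptamer binding above 40%, roughly 3 SD of noise, on plates passing a quality check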;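 further: median bead fluorescence of bound FAM aptamer so fluorescent compounds give negative values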
Neddylation inh – inhibitors of cullin neddylation, primary screen, biochemical, TR-FRET, uHTS, NAE and Ubc12 | NEDD8-conjugating enzyme Ubc12 (Homo sapiens) + NEDD8-activating enzyme E1 regulatory … | inhibition, % at 25 µM | 360,000 compounds, 0.58% hits; in the data active means inhibition above about 36%
Target sequence (P61081 whole entry, looked up): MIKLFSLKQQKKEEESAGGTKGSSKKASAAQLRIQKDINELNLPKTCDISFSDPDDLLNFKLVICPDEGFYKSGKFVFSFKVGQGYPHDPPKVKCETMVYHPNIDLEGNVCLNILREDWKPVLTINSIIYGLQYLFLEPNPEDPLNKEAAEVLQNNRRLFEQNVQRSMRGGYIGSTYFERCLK
Target sequence (Q13564 whole entry, looked up): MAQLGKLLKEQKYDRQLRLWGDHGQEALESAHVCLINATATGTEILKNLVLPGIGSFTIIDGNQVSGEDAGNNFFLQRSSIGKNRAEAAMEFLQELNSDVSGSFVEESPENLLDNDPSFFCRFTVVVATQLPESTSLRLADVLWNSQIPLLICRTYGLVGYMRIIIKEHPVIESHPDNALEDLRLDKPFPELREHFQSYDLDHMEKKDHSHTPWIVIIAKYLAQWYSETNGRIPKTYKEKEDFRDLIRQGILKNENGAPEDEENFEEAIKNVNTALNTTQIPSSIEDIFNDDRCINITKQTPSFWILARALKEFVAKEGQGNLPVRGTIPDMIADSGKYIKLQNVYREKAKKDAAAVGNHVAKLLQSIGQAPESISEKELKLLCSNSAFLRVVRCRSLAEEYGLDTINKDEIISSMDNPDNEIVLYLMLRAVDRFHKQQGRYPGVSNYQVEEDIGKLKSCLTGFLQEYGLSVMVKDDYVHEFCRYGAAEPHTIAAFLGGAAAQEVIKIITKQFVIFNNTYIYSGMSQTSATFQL
HDAC3 inh – HDAC3 deacetylase inhibitors, primary screen, biochemical, fluorescence, cell-free homogeneous; Histone deacetylase 3 (Homo sapiens), O15379; recombinant HDAC3, fluorogenic peptide/trypsin coupled; inhibition, % at 8.3 µM; 320,000 compounds, 0.15% hits; AID 2718, 2010; in the data active means inhibition above about 26%, passing the limit was not always enough; inconclusive means no clear call, values can overlap the other calls
Cardio protect – cardioprotection against H2O2-induced cell death, primary screen, uHTS, H9c2 cells, ATPLite luminescence; protection from H2O2 cell death, % at 20 µM; 360,000 compounds, 0.63% hits; H9c2 cardiomyocytes, H2O2 injury protection, 2 h;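 active means compounds giving at least 50% protection of heart cells from peroxide-induced death in the single-dose screen, raw or plate-pattern-corrected value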;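 further: 0% = DMSO wells with peroxide and 100% = DMSO wells without peroxide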
Neddyl conf – blockade of NEDD8 conjugation to cullin – biochemical, TR-FRET, single concentration, confirmation. shares compounds with Neddylation inh. TR-FRET cullin neddylation biochemical assay. calls only at 25 µM. 1,800 compounds, 13% hits; in the data active means inhibition above about 40%;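 further: neddylation substrate is the cullin 1 ring ligase complex with SKP2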
Numbers without * were called inactive; i = inactive; ? = inconclusive; · = not tested or not shown; + = active, no number. Compounds with a hit are over-represented: about 1.8% of the library has one in this group of screens.

SMILES | GRK2 aptamer HTS | Neddylation inh | HDAC3 inh | Cardio protect | Neddyl conf
COc1ccc(NC(=S)NCc2ccc3c(c2)cc(C)n3C)cc1 | 1.0 | -53.3 | -0.3 | -8.8 | ·
Cc1ccc(-n2c(N)c(C#N)c(-c3ccc(Cl)cc3)c(C#N)c2=O)cc1 | 0.0 | -331.9 | -0.5 | -0.7 | ·
Cc1cc(SCC(=O)c2ccc(Cl)cc2)nc(=O)[nH]1 | 0.0 | -15.3 | 17.8 | -9.3 | ·
O=C(CSc1n[nH]c(=O)n1-c1ccc2c(c1)OCCO2)Nc1ccccc1 | 0.0 | -0.5 | -0.4 | -4.1 | ·
Nc1c(C(=O)C2CC2)sc2nc3c(cc12)CCC3 | 0.0 | · | -13.7 | -6.1 | ·
O=C1CCCN1CCCNc1nc2c(S(=O)(=O)c3ccccc3)nnn2c2ccc(Cl)cc12 | 0.0 | · | -1.4 | 11.6 | ·
CCc1ccc2[nH]c(=O)c(CN(Cc3ccccc3)C(=O)Nc3ccccc3OC)cc2c1 | 0.0 | 3.0 | 3.0 | 4.7 | ·
Cc1occc1C(=O)NCc1ccc2c(c1)OCO2 | 0.0 | 4.5 | -1.6 | 5.1 | ·
Cc1ccc2c(c1)COc1c3ccc(C(=O)NCCO)cc3nn1-2 | 0.0 | 52.8* | -8.4 | -13.8 | +
CC(C)Cn1cc(C(=O)NCc2cccs2)c2c3ccccc3n(C)c2c1=O | 4.0 | 40.5* | -5.2 | 17.4 | i
Cc1ccc(CSc2nnc(SCC(=O)N/N=C/C=C/c3ccco3)s2)cc1 | 83.0* | 3.0 | 4.2 | -5.3 | ·
C[C@@H]1CN([C@H](C)CO)S(=O)(=O)c2ccc(C#Cc3cccc(F)c3)cc2O[C@@H]1CN(C)C(=O)CN1CCOCC1 | · | 13.3 | · | 11.0 | ·
S=c1[nH]nc(-c2cc(-c3ccccc3)n[nH]2)n1/N=C/c1ccc(Cl)cc1 | 4.0 | -4.3 | 2.8 | 0.5 | ·
CCC(=O)c1c[nH]c(C(=O)N2CCN(c3ccccc3)CC2)c1 | 0.0 | 2.2 | -0.1 | 3.1 | ·
COc1ccc2nc(C)cc(SCC(=O)N/N=C/c3ccc(O)cc3O)c2c1 | 2.0 | 23.5 | 2.4 | 51.8* | ·
CN(C)CCN(Cc1ccccc1)C(=O)C1CCN(c2ncnc3c2nc2n3CCCCC2)CC1 | 0.0 | 42.9* | -4.9 | 10.4 | i
Cc1c(C(=O)OCC(=O)NC2CCCCC2)oc2ccccc12 | 0.0 | 13.3 | -6.9 | -5.3 | ·
COc1ccc(-c2cc(C(=O)N3CCN(c4ncccn4)CC3)c3ccccc3n2)c(OC)c1 | 1.0 | 32.0 | · | 9.6 | ·
COCc1c(C(=O)N/N=C(/C)c2cccs2)nnn1-c1nonc1N | 0.0 | 43.8* | -6.8 | -3.6 | i
COc1ccc(C(=O)NC2CC3CCCC(C2)N3Cc2ccccc2)c(OC)c1 (stereo unspecified) | 0.0 | 41.7* | -6.3 | 5.0 | i
O=C1N/C(=N/NC(=O)c2cccc3ccccc23)S/C1=C\c1ccccc1OCc1ccccc1 | · | · | · | 44.6 | ·
COc1cc(-c2cc(C(=O)N3CCN(c4ccccn4)CC3)c3ccccc3n2)cc(OC)c1OC | 0.0 | 41.8* | ? | 64.6* | i
CCc1cc(C(c2ccc(OC)c(OC)c2)N2CCOCC2)c(NC(=O)c2ccccc2)s1 (stereo unspecified) | 0.0 | 52.6* | ? | 5.9 | i
C=CC[C@@H](CC(=O)N(CCO)Cc1ccccc1)C(=O)NC[C@@H](OC(=O)[C@@H](CC=C)CC(=O)OC(C)(C)C)c1ccccc1 | 0.0 | -21.4 | 6.3 | 17.5 | ·
O=c1c2c(nc3c(-c4cccc(Br)c4)c[nH]n13)CCCC2 | 1.0 | 45.7* | -2.9 | 1.0 | i
SMILES | GRK2 aptamer HTS | Neddylation inh | HDAC3 inh | Cardio protect | Neddyl conf
O=[N+]([O-])c1cccnc1N1CCCCC1 | 3.0 | -18.3 | 5.8 | -1.7 | ·
COC(=O)c1ccccc1N/C=C1\CCc2c(c(C)nn2-c2ccccn2)C1=O | 0.0 | 37.5* | -1.8 | 9.7 | i
O=C(c1cc2nc(-c3ccccc3)cc(C(F)(F)F)n2n1)N1CCCC1 | · | 41.4* | · | -4.5 | i
O=C(COc1ccccc1)Nc1nnc(-c2ccc(Cl)s2)o1 | 3.0 | 37.3* | 6.2 | 9.1 | i
COC(=O)c1ccccc1NC(=O)CN1CCN(c2ccccn2)CC1 | 5.0 | 6.9 | -3.4 | 6.6 | ·
Nc1ccc(C(=O)N/N=C/c2cn(Cc3ccc(F)cc3)c3ccccc23)cc1 | 0.0 | 35.4 | -4.3 | -5.1 | ·
CCCOc1ccc(-c2c(C(=O)N/N=C(\C)c3ccco3)nnn2-c2nonc2N)cc1 | 0.0 | 40.1* | 5.3 | 1.8 | i
O=c1c(Cc2ccccc2)c(O)c2cccc3c4c(n1c23)CCCC4 | 4.0 | 39.3* | -5.8 | 6.9 | i
O=C(c1ccco1)c1cn(CC(=O)N2CCCCCC2)c2ccccc12 | 0.0 | -21.3 | 2.7 | -1.7 | ·
COc1ccc2oc(C(=O)OCC(=O)NC3CCCCC3)c(C)c2c1 | 5.0 | 66.2* | -28.6 | -6.5 | i
Cc1ccc2nc3ccc(N4CCCCCCC4)nn3c(=O)c2c1 | 6.0 | 53.3* | 1.2 | -3.8 | i
Cc1[nH]c(=S)c(C#N)c(C)c1CC(=O)c1ccc(Br)cc1 | 0.0 | -37.7 | 0.9 | 11.1 | ·
Cc1ccc(-c2c(C(=O)N/N=C/c3ccc(OC(C)C)cc3)nnn2-c2nonc2N)cc1 | 3.0 | 45.4* | -2.7 | -6.3 | i
c1ccc(N2CCN(c3nc(NCc4ccco4)c4ccccc4n3)CC2)cc1 | 0.0 | 33.3 | -0.8 | -25.1 | ·
C=CCOc1ccc(C2=NOC(C(=O)Nc3ccc4c(c3)OCCO4)C2)cc1 (stereo unspecified) | 3.0 | -1.4 | 5.7 | -2.8 | ·
C=CC[C@@H](CC(=O)N[C@H](CO)Cc1ccccc1)C(=O)N[C@@H](COC(=O)[C@H](CC=C)CC(=O)OC(C)(C)C)Cc1ccccc1 | 2.0 | -0.1 | 19.4 | 31.3 | ·
O=C(NCCN1CCOCC1)C1CCN(S(=O)(=O)N2CCCC2)CC1 | 0.0 | 2.4 | -5.2 | -0.9 | ·
COc1ccccc1-c1cc(C(=O)N/N=C/C=C/c2ccccc2[N+](=O)[O-])c2ccccc2n1 | 2.0 | -6.6 | -2.8 | 53.9* | ·
Cc1cc(C)c2c(N)c(C(=O)N/N=C/c3cccnc3)sc2n1 | 1.0 | 2.1 | -1.8 | 66.5* | ·
CC(C)(C)NC(=O)C(c1ccccc1)n1c(=O)c(-c2ccccc2)nc2ccccc21 (stereo unspecified) | · | 42.6* | · | · | i
O=C(CCNS(=O)(=O)c1ccc(Br)cc1)Nc1cccc(F)c1 | 0.0 | 9.6 | 3.1 | -4.2 | ·
O=S(=O)(c1ccc(=S)[nH]c1)N1CCN(Cc2ccccc2)CC1 | 0.0 | -15.3 | 1.1 | -1.2 | ·
CC1Sc2ccc(S(=O)(=O)CCC(=O)Nc3ccc(C(C)C)cc3)cc2NC1=O (stereo unspecified) | 0.0 | -2.9 | 8.8 | -0.3 | ·
Nn1c(SCC(=O)NCCc2ccc(F)cc2)nnc1C1CCCCC1 | 2.0 | -4.4 | -4.4 | 8.9 | ·
COc1cc2c(C#CCO)c(-c3ccc(C#N)cc3)oc(=O)c2cc1OC | 0.0 | 74.7* | -11.3 | 17.3 | +
COCCn1nnnc1C(C(C)C)N(Cc1ccccc1)Cc1cc2cc(OC)ccc2[nH]c1=O (stereo unspecified) | · | · | · | 41.7 | ·
CC(C)(C)C(=O)Nc1ccc(C(=O)N/N=C/c2ccccc2OC(=O)c2ccccc2)cc1 | 0.0 | 7.5 | 35.3* | 52.5* | ·
